# In PubChem BioAssay AID624167 (Sanford-Burnham Center for Chemical Genomics, 2012):
# Assay: inhibition of PEG-3 promoter-driven reporter – cell-based, HeLa, luciferase, CREF/GAPDH counter-screen panel, dose response (AID 624167)
# Settings: CREF/GAPDH counter-screens; run 2, dose range 1, at 100 µM (top of the series)
row,SMILES,inhibition [%]
1,Nc1nonc1-n1nnc(C(=O)N/N=C/c2cc(Br)ccc2O)c1CNc1ccccc1,66.5
2,COc1ccc2c(c1)c(=Cc1ccc(N(C)C)cc1)c1cc(-c3ccccc3)[n+](C)n12,99.9
3,O=C(c1ccco1)N1CCN(C(c2ccccc2Cl)c2nnnn2Cc2cccs2)CC1 (stereo not drawn),72.3
4,O=C(O)c1ccc(N/N=C/c2ccc3c(c2)OCO3)cc1,97.7
5,O=C(NNC(=O)c1cccnc1SCc1cccc([N+](=O)[O-])c1)c1ccccn1,-38.1
6,CS(=O)(=O)Nc1cccc(NC(=O)C2Cc3c(-c4ccccc4)ccnc3O2)c1 (stereo not drawn),54.2
7,C=CCn1c(COc2ccccc2)nnc1SC(C)C(=O)N/N=C/c1cc(Cl)ccc1O (stereo not drawn),59.9
8,C=CCc1cccc(/C=N/NC(=O)C(C)Nc2cccc(C)c2)c1O (stereo not drawn),5.69
9,CCCC(=O)NC(c1ccccc1)c1ccc2cccnc2c1O (stereo not drawn),39.4
10,COc1cc(/C=C2\SC(=Nc3ccccc3OC)NC2=O)ccc1O,39.3
11,COc1cccc2c1C(=O)c1c(O)c3c(c(O)c1C2=O)CC(O)(C(C)=NNC(=O)c1ccc(Cl)c(Cl)c1)CC3OC1CC(N)C(O)C(C)O1 (stereo not drawn),99.4
12,CCC(c1ccc(O)c(O)c1)C(CC)c1ccc(O)c(O)c1 (stereo not drawn),99.5
13,Cc1cccc(OCC(=O)NCC(=O)N/N=C/c2cc(Br)cc(Br)c2O)c1,74.4
14,CCCCC(=O)NC(c1ccccc1OC)c1ccc2cccnc2c1O (stereo not drawn),50.9
15,O=C(O)c1ccc(CN2C(=O)c3cccc4c([N+](=O)[O-])ccc(c34)C2=O)cc1,100
16,O=C(Nc1ccc(Cc2ccncc2)cc1)c1ccc([N+](=O)[O-])o1,95.3
17,COCCCNC(=O)c1ccc(Cn2c(=O)c3ccccc3n(Cc3ccccc3C#N)c2=O)cc1,25.1

row,SMILES,inhibition [%]
1,CCCC(=O)NC(c1ccc(Cl)cc1)c1ccc2cccnc2c1O (stereo not drawn),70.1
2,CN=c1sc2c(n1C)C(=O)c1ccccc1C2=O,87.2
3,CCCCCCCNC(=O)C1(CC2CC(c3cccc(Br)c3)=NO2)CCNCC1 (stereo not drawn),99.3
4,Cc1ccc(/C=C2\SC(=S)N(CCCC(=O)NNC(=O)c3ccccc3O)C2=O)cc1,69.2
5,Cc1ccc(C)c(S(=O)(=O)N2CCN(c3ncnc4sccc34)CC2)c1,61.2
6,Cc1oc(-c2ccc3c(c2)OCCO3)cc1C(=O)O,97.9
7,NS(=O)(=O)c1ccc(CCNc2nn3c(-c4ccc(F)c(Cl)c4)cnc3s2)cc1,75.5
8,CCN(CC)S(=O)(=O)c1cccc(C(=O)N/N=C(\C)c2ccc(O)cc2O)c1,-50.5
9,O=C(N/N=C/c1cc([N+](=O)[O-])ccc1O)c1ccc(COc2ccc3c(c2)CCC3)o1,-2.8
10,CCCC(=O)NC(c1ccc(OC)cc1)c1ccc2cccnc2c1O (stereo not drawn),69
11,COc1ccc(/C=C2/CCCC(CN(C)C)C2=O)cc1 (stereo not drawn),67.1
12,COc1ccc(Nc2ncnc3ccc(Br)cc23)c(OC)c1,93.7
13,C/C(=N\NC(=O)c1c(C)nc2ccccn12)c1ccc(O)cc1O,7.76
14,COc1ccc(-n2c(O)c(/C=N/Nc3nc(C)cc(C)n3)c3ccccc3c2=O)cc1OC,-21.1
15,CC(C)(C)c1ccc(Oc2ccc(N)cc2)cc1,95.6
16,CN(C(=O)COC(=O)/C=C/c1cccc([N+](=O)[O-])c1)C1CCS(=O)(=O)C1 (stereo not drawn),-31.8
